Out of some 48,000 compounds screened, about 13,000 (27%) showed an effect of 50% or more. The list shows a part of the results.

The assay has as its system Wolbachia pipientis. Briefly: Anti-Wolbachia Cell-Based Screen. More on the design: scale not given: in the data most compounds retested in dose-response had high values. It is filed as functional. The conditions noted are these: 5 µM.
Regarding `O=C(CN1CCCCCC1=O)NCC1CCN(c2ccccc2)C1` (configuration not stated), the “Percent Effect” value was -4.287%. Under `CC(C)(C)n1ncc(NCC(O)c2ccccc2)c(Cl)c1=O` (configuration not stated) stands 108.9%. Turning to `CC(C)NC(=O)CCNC(=O)c1cc(Br)cn1C(C)C`, the “Percent Effect” value was 8.916%. `CC(=O)NCCC(=O)N(C/C=C/c1ccccc1)CCO`: the “Percent Effect” value was 2.612%. `CC(c1ccon1)N(C)C(=O)C1CCN(C2CCCCC2)CC1` (configuration not stated): the “Percent Effect” value is given as -1.584%. On to `CCO[C@@H]1CO[C@@]2(CCCN(C(=O)COc3ccccc3OC)C2)C1`, for which the “Percent Effect” value is listed as -3.938%. `CC(C)(C)n1ccc(C(=O)N2CCCC(c3ccc(C(=O)O)cc3)C2)c1` (configuration not stated): the “Percent Effect” value is given as -5.053%. Regarding `COCCN(Cc1ccco1)Cc1nc(-c2ccccc2C)no1`, the “Percent Effect” value was -8.039%. With `Cc1c(Cl)cccc1S(=O)(=O)NCc1cnc(N(C)C)n1C`, the “Percent Effect” value was -2.35%. As for `Cc1ccc(C(=O)N2C[C@@H]3CC[C@H](C2)N(Cc2ccccc2)C3)cn1`, the “Percent Effect” value is 101.3%. For the compound `c1cc(-c2cn3nccc3nc2C2CCCCC2)nc(N2CCCC2)n1`, the “Percent Effect” value is given as 96.94%. In the case of `CCOc1cccc(C(=O)N2C[C@H]3CC[C@@H]2CN(C(=O)C2CCC2)C3)c1`, the “Percent Effect” value is listed as -8.209%. Regarding `NC(=O)CC1CCCN(c2cncc(OCc3ccccc3)n2)C1` (configuration not stated), the “Percent Effect” value is 95.75%. The figure for `COc1cccc2c1OCC(CNC(=O)COCC(F)(F)C(F)F)C2` (configuration not stated) is -0.4399%; for `Cc1ccc(S(=O)(=O)NC[C@H]2OC[C@@H](NCc3ccccn3)[C@@H]2O)cc1` it is 0.9418%; for `CC(NCc1ccc(-c2ccc(F)cc2)o1)c1nnc2n1CCC2` (configuration not stated) it is 11.28%. For `Cc1cc(CNC(=O)Nc2cc(F)cc(N3CCCC3)c2)no1`, the “Percent Effect” value was -57.71%. For `Cc1nc(C2CCCN2CC(=O)Nc2c(C)nn(C)c2C)no1` (configuration not stated), the “Percent Effect” value was -17.15%. In the case of `N#Cc1ccc(C(=O)N2C[C@H](OCc3cccnc3)[C@H]3COC[C@H]32)cc1`, the “Percent Effect” value stood at 101.1%. On to `O=C(NCCNc1cnccn1)N1CC=C(c2ccccc2)CC1`, for which the “Percent Effect” value is given as -24.03%.

On to `CN(C)CCOCC1CN(Cc2ccsc2)Cc2ccnn2C1.O=C(O)C(F)(F)F.O=C(O)C(F)(F)F.O=C(O)C(F)(F)F` (configuration not stated), for which the “Percent Effect” value is -16.3%. In the case of `COCCN1CCC(NCc2c(C)nn(C)c2N(C)C)CC1`, the “Percent Effect” value was found to be -18.36%. Under `OCCN1CCCCC1C1OCCO1` (configuration not stated) stands 89.19%; under `CC(=O)N(C)c1nc(CN2CCN(c3nccs3)CC2)cs1`, -57.57%. Take `CC1c2ccc(F)cc2CCN1C(=O)c1nc(=O)[nH][nH]1` (configuration not stated): the “Percent Effect” value was found to be 110%. Regarding `CCNc1cc2c(nn1)CCN(C(=O)Cc1noc3ccccc13)C2`, the “Percent Effect” value was 2.376%. Regarding `Cc1cccc(C2CCCN(S(=O)(=O)c3cccnc3)C2)n1` (configuration not stated), the “Percent Effect” value came to 131.9%.

Consider `CCn1cc2c(n1)CN(Cc1ccc(F)cc1)CC2COCC1CC1.O=C(O)C(F)(F)F` (configuration not stated), for which the “Percent Effect” value is -4.171%.

With `COc1ccc(CN2CCN(C(C)c3nc(C4CC4)no3)CC2)cc1` (configuration not stated), the “Percent Effect” value was 8.61%. Consider `COc1c(CNCc2cccc(Cn3ccnc3C)c2)c(C)nn1C.Cl`, for which the “Percent Effect” value was 162.7%. Regarding `Cc1noc(C(C)N2CCN(CCc3ccncc3)CC2)n1` (configuration not stated), the “Percent Effect” value turned out to be -4.658%.

For the compound `CC1CN(C(=O)Nc2ccc(Cl)c(C(=O)NC3CC3)c2)CC(C)(C)O1` (configuration not stated), the “Percent Effect” value is recorded as -20.36%.

`CCN(CC)C(C(=O)NCc1ccc(N2CCCC2)nc1)C(C)C` (configuration not stated): the “Percent Effect” value is 0.1706%. With `N[C@H]1CCCN(C(=O)c2cnc(COc3ccccc3)nc2O)C1`, the “Percent Effect” value is given as -11.28%. The figure for `CCCn1nc2c(cc1=O)CN(CCS(C)(=O)=O)CC2` is 0.2637%.

For `CCCc1noc(CN(C)Cc2ccc3c(c2)OCO3)n1`, the “Percent Effect” value was -4.394%. `NC1CCc2c(ccc(=O)n2CC2CC2)C1` (configuration not stated): the “Percent Effect” value was -25.6%.

In the case of `CC(O)CN(Cc1cccc(C(=O)N(C)C)c1)c1ccccc1` (configuration not stated), the “Percent Effect” value was 9.156%. In the case of `CC(=O)N[C@@H](CC(C)C)C(=O)N1CCC(n2cc(CO)nn2)CC1`, the “Percent Effect” value came out at -15.95%. For the compound `CC(Cn1cccn1)NC(=O)N1CCC(NS(C)(=O)=O)CC1` (configuration not stated), the “Percent Effect” value was 10.97%. Regarding `O=C(O)Cn1nc(C2CC2)c2c(-c3ccc(F)cc3)ccnc21`, the “Percent Effect” value amounted to 106.5%. Consider `CCN(C(c1cccnc1)c1ccc2c(c1)CCC2)S(C)(=O)=O` (configuration not stated), for which the “Percent Effect” value is -0.855%.

In the case of `COc1ccc(C(=O)NC2COc3ccccc3C2)cc1OCC(=O)O` (configuration not stated), the “Percent Effect” value is reported as -8.358%. Under `O=C(c1ccc(-n2cccn2)nc1)N1CCC(c2ccc(O)cc2)CC1` stands -5.1%; under `CCc1nc(CNc2cc(Cl)ccc2OCC2CCCO2)no1` (configuration not stated), -12.87%; under `CCN(Cc1ccccc1)Cc1nc2c(cnn2C)c(=O)[nH]1`, 106.9%.

Turning to `Cn1cc(CN2C[C@@H]3COC[C@]3(C(=O)NCc3cccs3)C2)cn1`, the “Percent Effect” value was 98.41%. For `Cc1nc(CNC(C(=O)N2CCOCC2)C(C)C)no1` (configuration not stated), the “Percent Effect” value is -7.712%. Consider `CCc1cc(N2CCC(NC3CCOCC3)CC2)nc(N(C)C)n1`, for which the “Percent Effect” value is reported as -0.7364%. Under `COc1cccc(OCc2cc(C(=O)NC[C@@H]3CCCN3)n[nH]2)c1` stands -13.46%. The figure for `O=c1n(CC2CCCCO2)nc(CC2CCNCC2)n1-c1ccccc1` (configuration not stated) is 26.34%; for `Cn1cccc1-c1cc(C(=O)N2CCCC2c2ccc(C(N)=O)s2)[nH]n1` (configuration not stated) it is -10.74%.

As for `CC(C)(C)S(=O)(=O)c1ccc(N2CCN(c3ccccc3)CC2)nn1`, the “Percent Effect” value is 15.82%. Under `Cc1ccc(CS(=O)(=O)N2Cc3c(CN(C)C)nn(C)c3C2)cc1.O=C(O)C(F)(F)F` stands 96.76%; under `CCOc1ccccc1C1=CCN(C(=O)C2CCN(C)C(=O)C2)CC1` (configuration not stated), 103.5%; under `COc1ccc(NC(=O)N2CCN(c3ncccn3)CC2)cn1`, 4.438%. Take `Cn1cnc(S(=O)(=O)NCCCN2CCCC2)c1Cl`: the “Percent Effect” value is on record as 98.8%.

Values taken from ChEMBL document CHEMBL3988442, “University of Dundee, Small-Polar-MMV Screening Library” (2021).
